High-throughput results from PubChem.
Shown are actives, neighbours in structure and some others; about 7.3% of the full set was active somewhere.
SMN2 splice enh: qHTS Assay for Enhancers of SMN2 Splice Variant Expression; AID 1458, 2008; Potency, µM (top dose mostly 46.1 µM), usual class: activators; HEK293 SMN2-luciferase splicing reporter, luminescence, 30-36 h; actives 2.8% (n = 210,000); note: nearly all actives have a fitted effect of over 55% in size
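HEK293 cells carry an SMN2 […]–luciferase reporter in which exon 7 inclusion puts luciferase in frame. Cells were plated 10-12 h before compound addition, then incubated 30-36 h at 37C. ONE-Glo luminescence was read; sodium butyrate at 4.5 mM final served as control.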
NPC1 promoter act: qHTS Assay for NPC1 Promoter Activators. Huh7 NPC1 promoter luciferase reporter, 24 h. Potency, µM (doses to about 9.22 µM), usual class: activators. actives 2.4% (n = 320,000). AID 485313, 2010; note: nearly all actives have a fitted effect of over 60% in size
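Compounds in DMSO were transferred onto Huh7 NPC1-luciferase reporter cells pre-incubated 2 h; after 24 h at 37 °C, Amplite reagent was dispensed and luminescence recorded 10 min later.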
Rab9 prom act: qHTS Assay for Rab9 Promoter Activators; Potency, µM (highest dose often 9.22 µM), hits mostly activators; Huh7 Rab9 promoter-luciferase reporter, luminescence, 24 h; AID 485297, 2010; actives 2.8% (n = 320,000); note: nearly all actives have a fitted effect of over 60% in size
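Rab9 promoter-driven luciferase in stably transfected Huh7 cells; 1500 cells/well rested 2 h, exposed to compound in DMSO for 24 h at 37 °C, 5% CO2. Luminescence read 10 min after adding luciferase reagent at ambient temperature.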
p53 reactivation: qHTS assay for re-activators of p53 using a Luc reporter; H1299 p53-A138V BP100-luciferase reporter, luminescence, 24 h; Potency, µM (highest dose often 92.2 µM), usual class: activators; actives 0.063% (n = 320,000); AID 504706, 2011; note: nearly all actives have a fitted effect of over 45% in size
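H1299 (p53-null), stable ts p53-A138V + BP100-Luc; 1000 cells/well, Opti-MEM/10% FBS; cpd 4 pt, 1:5; 24 h, 37 deg C, 5% CO2; detection reagent 10 min RT; luminescence.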
FLuc modulator: qHTS profiling assay for firefly luciferase inhibitor/activator using purifed enzyme and Km concentrations of substrates (counterscreen for miR-21 project) | Luciferin 4-monooxygenase (Photinus pyralis), P08659 | purified FLuc, Km substrates, luminescence inhibition | Potency, µM (titrated, usually from 57.5 µM), most hits filed as inhibitors | actives 6.9% (n = 360,000) | AID 588342, 2011; note: nearly all actives have a fitted effect of over 55% in size
Target sequence (P08659 whole entry, looked up): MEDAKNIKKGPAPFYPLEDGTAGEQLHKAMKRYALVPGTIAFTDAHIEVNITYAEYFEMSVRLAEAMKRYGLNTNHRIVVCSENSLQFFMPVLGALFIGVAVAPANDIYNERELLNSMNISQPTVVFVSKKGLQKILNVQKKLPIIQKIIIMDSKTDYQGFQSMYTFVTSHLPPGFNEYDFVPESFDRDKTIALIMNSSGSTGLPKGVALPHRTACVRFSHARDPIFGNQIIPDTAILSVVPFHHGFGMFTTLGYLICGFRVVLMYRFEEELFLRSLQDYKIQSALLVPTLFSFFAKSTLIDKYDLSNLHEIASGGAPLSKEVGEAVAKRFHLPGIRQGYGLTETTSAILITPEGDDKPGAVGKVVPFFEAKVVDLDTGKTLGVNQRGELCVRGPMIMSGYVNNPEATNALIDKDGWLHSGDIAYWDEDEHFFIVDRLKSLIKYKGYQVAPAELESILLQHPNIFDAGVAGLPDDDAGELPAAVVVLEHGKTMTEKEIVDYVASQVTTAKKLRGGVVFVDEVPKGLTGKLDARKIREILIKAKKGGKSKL
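Purified P. pyralis luciferase (10nM final) with 10uM D-luciferin and 10uM ATP (Km levels) in 50mM Tris acetate pH 7.5, 10mM Mg acetate, 0.01% Tween-20, 0.05% BSA; qHTS 6-point titration, ~60 µM downward; luminescence read.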
ELG1 genotox: qHTS screen for small molecules that induce genotoxicity in human embryonic kidney (HEK293T) cells expressing luciferase-tagged ELG1. HEK293T ELG1-luciferase reporter, luminescence, 16 h. Potency, µM (highest dose often 46 µM), actives largely listed as activators. actives 1.3% (n = 330,000); note: nearly all actives have a fitted effect of over 60% in size
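Genotoxicity was scored as increased ELG1-luciferase reporter signal, measured by ONE-Glo luminescence (30 min, room temperature). Compound or vehicle exposure of the HEK293T reporter cells lasted 16 hr at 37°C.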
Numbers stand for hits; – = inactive; ? = inconclusive; · = no result shown; [ ] = another dose, or the depositor's remark. Calls come from the whole dose curve; as a rule, active = well fitted curve in the direction sought with a large enough effect; inconclusive = small, poorly fitted or top-dose-only effect, or another doubt; inactive = no such curve, though single readings can be large; an effect the other way counts as inactive or inconclusive.

SMILES	SMN2 splice enh	NPC1 promoter act	Rab9 prom act	p53 reactivation	FLuc modulator	ELG1 genotox
COc1ccc(-c2nc(-c3ccncc3)no2)c(OC)c1	·	?	0.71µM	–	0.95µM	2.9µM
Cc1cc(=O)[nH]c(N/N=C/c2ccc(-c3ccc(F)cc3)o2)n1	·	–	?	?	6µM	–
Cc1cccc(/C(N)=N/OC(=O)CCc2ccccc2)c1	·	–	?	–	21µM	–
CC1(C)CC(=O)C(C(C2=C(O)CC(C)(C)CC2=O)c2cccc(O)c2)C(=O)C1 (stereo not drawn)	–	–	–	–	–	–
Clc1ccc(-c2ccc(SCc3ccccn3)nn2)cc1	?	2.24µM	3.16µM	–	?	?
COC1=C/C(=C/c2c(N)n3c(nc2=O)sc2cc(S(C)(=O)=O)ccc23)C=CC1=O	·	–	–	?	9.5µM	–
Cc1cc(C)[n+]2[nH]c(N)c(N=Nc3ccccc3)c2n1	·	–	–	–	15.1µM	–
S=C(NCCc1ccccn1)NC1CCCCC1	11µM	?	?	?	?	?
Cc1ccc(NC(=O)c2cccc(N3C(=O)C4C5C=CC(C5)C4C3=O)c2)cc1C (stereo not drawn)	·	–	–	–	?	–
Cc1csc(NC(=O)c2ccc(Cl)cc2[N+](=O)[O-])n1	11.2µM	?	4.47µM	–	26.9µM	?
C[C@H](NC(=O)c1cc2c(cn1)[nH]c1ccccc12)C(=O)O	·	–	–	–	?	–
CCCCc1nc2ccccc2n2c(-c3ccc(C)cc3)c3c(=O)n(C)c(=O)n(C)c3c12	–	·	·	·	–	·
COc1ccc(NC(=O)c2cnc3sc(N4CCOCC4)nn3c2=O)c(OC)c1	·	·	·	·	–	·
O=C(OCc1ccc(F)cc1)c1cc(=O)c2ccccc2o1	·	–	–	–	15µM	–
O=[N+]([O-])c1cc(-c2nc(-c3ccncc3)no2)ccc1Cl	–	–	–	–	–	–
Cc1ccccc1NC(=O)Nc1nnc(N2CCCCCC2)s1	·	·	·	·	–	·
CN(C)c1ccc(-c2nc(N3CCNCC3)c3ccccc3n2)cc1	11.2µM	·	·	·	·	·
CN1CCN(C(=O)c2ccc(COc3ccc(C(C)(C)C)cc3)o2)CC1	?	?	?	–	8.5µM	–
Cn1/c(=N/NC(=O)c2ccccc2Br)sc2ccccc21	?	?	4µM	–	15µM	?
CC(C)Oc1ccc(CNC(=O)Cn2ncn3nc(-c4cccs4)cc3c2=O)cc1	·	·	·	·	–	·
C/C(=N/Nc1ccccc1C(=O)O)c1cccs1	·	?	3.5µM	–	19µM	?
COc1cc(Cl)c(C)cc1NC(=O)COc1ccccc1[N+](=O)[O-]	–	3.2µM	?	–	–	–
O=C(N/N=C/c1ccco1)c1cc(-c2ccncc2)nc2ccccc12	·	–	–	·	?	–
CCOc1ccc(NC(=O)/C(C=Nc2ccccc2)=C(\C)O)cc1	·	–	–	–	12µM	–
CNC(=O)c1ccc(-c2ccccc2)s1	–	?	?	?	13µM	?
SMILES	SMN2 splice enh	NPC1 promoter act	Rab9 prom act	p53 reactivation	FLuc modulator	ELG1 genotox
C=CCn1cccc(C(=O)Nc2ccc(N(C)C)cc2)c1=O	·	3.55µM	3.98µM	–	8.49µM	?
FC(F)(F)c1ccc(-c2nnc(-c3cccnc3)o2)cc1	·	?	–	–	–	?
Cc1ccc(C(=O)Cc2nc3ccccc3[nH]2)cc1	·	2µM	4.5µM	–	6µM	3.5µM
O=C(O)c1ccccc1NS(=O)(=O)c1ccc(NN=Cc2ccccc2F)c([N+](=O)[O-])c1	·	·	·	–	·	–
CCn1c(SCc2ccccc2Cl)nc2ccccc21	?	–	–	–	12µM	–
COc1ccc2nc(NC(=O)c3ccccc3O)sc2c1	·	1.26µM	0.794µM	–	0.135µM	?
Cc1ccc(-c2cc3ncc4c(n3n2)-c2cc(F)ccc2OC4)cc1	–	·	·	·	–	·
Cc1cccc2nc(CSc3ccccc3C(=O)O)cn12	·	–	?	?	15µM	–
COc1ccc(-c2cnn3c(C)cc(C)nc23)cc1OC	·	·	·	·	–	·
O=C(Nc1nc(-c2ccccn2)cs1)c1cc(Cl)ccc1[N+](=O)[O-]	–	–	–	35.5µM	?	–
N#C/C(=C\c1ccc(F)cc1)c1nc(-c2ccco2)cs1	–	?	?	?	2.7µM	?
CCOc1ccc(-c2nnc(SCC(=O)N3CCOCC3)o2)cc1	?	?	2.2µM	?	11µM	?
Cc1ccc(C(=O)N2CC(C)OC(C)C2)cc1S(=O)(=O)N1CCCCC1 (stereo not drawn)	·	–	–	–	–	–
COc1ccccc1CCN=C(N)NS(=O)(=O)c1ccc(C)c(C)c1	·	–	–	–	–	–
CCc1ccccc1N1CC(c2nc3ccccc3n2CCCCOc2ccccc2OC)CC1=O (stereo not drawn)	–	·	·	·	–	·
O=C(CSc1nnc(CNC(=O)c2c(F)cccc2Cl)o1)Nc1cccc(F)c1	–	·	·	·	–	·
COc1ccc(-c2csc(N=C(N)N)n2)cc1	–	?	?	–	15µM	?
Cc1cc(C)cc(-c2nc(-c3ccncc3)no2)c1	–	?	?	?	10.7µM	20.6µM
COc1ccc(OCc2cc(C(=O)NCC(C)(C)N3CCOCC3)no2)c(Cl)c1	·	–	–	–	?	–
CCOC(=O)c1cc(-c2ccccc2C)nn1Cc1cc(CC)no1	·	–	–	–	17µM	–
O=C(Nc1ccc(Br)c(C(F)(F)F)c1)c1ccccc1	–	–	–	–	19µM	–
CC(C)Sc1nc(N)nc(-c2cccs2)c1C#N	18µM	?	2.8µM	–	17µM	?
COc1ccc(CCNC(=O)c2cc(S(=O)(=O)N3CCCC(C)C3)cn2C)cc1OC (stereo not drawn)	·	·	·	·	–	·
Cc1ccc2nc(Cl)c(/C=C/C(=O)c3ccco3)cc2c1	·	?	3.5µM	?	–	–
O=C(N/N=C/c1ccccn1)c1cc(-c2ccccc2)nc2ccccc12	·	–	–	–	13.5µM	?
SMILES	SMN2 splice enh	NPC1 promoter act	Rab9 prom act	p53 reactivation	FLuc modulator	ELG1 genotox
O=C(O)Cc1sc(-c2ccccc2)nc1-c1ccccc1	–	–	–	–	?	–
O=C(CSc1nnc(Nc2ccccc2)s1)NCCN1C(=O)CSC1=O	–	–	–	?	?	–
Cc1oc2ccc(O)cc2c1C(=O)OC(C)C	–	–	–	–	15µM	–
Cc1ccc(C2=NN(C(=S)Nc3ccccc3)C(c3ccco3)C2)cc1 (stereo not drawn)	13µM	2.8µM	3.2µM	–	7.6µM	?
CCN1CCOC(=O)C1CC(=O)Nc1cc(C)ccc1OC (stereo not drawn)	–	·	·	·	–	·
COCc1nc2oc3ccc(F)cc3c(=O)c2cc1C(=O)OC	·	2.8µM	?	–	?	?
